Data on 10 molecules can be found in ChEMBL document CHEMBL3988442, “University of Dundee, Small-Polar-MMV Screening Library” (2021).

For some assays here: Potency and affinity values are given separately.

Holding throughout (set-up): scale not given: direction of the effect not stated beside the values
Experiment [1] concerns the target Protein translocase subunit SecA (Escherichia coli (strain K12)) (UniProt P10408). The experiment is described as follows: Assay to Identify E. coli SecA ATPase Inhibitors. Type of experiment: functional. The following applies: 30 µM.
The target of experiment [2] is T1, Ubiquitin-activating enzyme e1, putative (Leishmania donovani (strain BPK282A1)) (UniProt E9BSI1).
T1 sequence (whole entry): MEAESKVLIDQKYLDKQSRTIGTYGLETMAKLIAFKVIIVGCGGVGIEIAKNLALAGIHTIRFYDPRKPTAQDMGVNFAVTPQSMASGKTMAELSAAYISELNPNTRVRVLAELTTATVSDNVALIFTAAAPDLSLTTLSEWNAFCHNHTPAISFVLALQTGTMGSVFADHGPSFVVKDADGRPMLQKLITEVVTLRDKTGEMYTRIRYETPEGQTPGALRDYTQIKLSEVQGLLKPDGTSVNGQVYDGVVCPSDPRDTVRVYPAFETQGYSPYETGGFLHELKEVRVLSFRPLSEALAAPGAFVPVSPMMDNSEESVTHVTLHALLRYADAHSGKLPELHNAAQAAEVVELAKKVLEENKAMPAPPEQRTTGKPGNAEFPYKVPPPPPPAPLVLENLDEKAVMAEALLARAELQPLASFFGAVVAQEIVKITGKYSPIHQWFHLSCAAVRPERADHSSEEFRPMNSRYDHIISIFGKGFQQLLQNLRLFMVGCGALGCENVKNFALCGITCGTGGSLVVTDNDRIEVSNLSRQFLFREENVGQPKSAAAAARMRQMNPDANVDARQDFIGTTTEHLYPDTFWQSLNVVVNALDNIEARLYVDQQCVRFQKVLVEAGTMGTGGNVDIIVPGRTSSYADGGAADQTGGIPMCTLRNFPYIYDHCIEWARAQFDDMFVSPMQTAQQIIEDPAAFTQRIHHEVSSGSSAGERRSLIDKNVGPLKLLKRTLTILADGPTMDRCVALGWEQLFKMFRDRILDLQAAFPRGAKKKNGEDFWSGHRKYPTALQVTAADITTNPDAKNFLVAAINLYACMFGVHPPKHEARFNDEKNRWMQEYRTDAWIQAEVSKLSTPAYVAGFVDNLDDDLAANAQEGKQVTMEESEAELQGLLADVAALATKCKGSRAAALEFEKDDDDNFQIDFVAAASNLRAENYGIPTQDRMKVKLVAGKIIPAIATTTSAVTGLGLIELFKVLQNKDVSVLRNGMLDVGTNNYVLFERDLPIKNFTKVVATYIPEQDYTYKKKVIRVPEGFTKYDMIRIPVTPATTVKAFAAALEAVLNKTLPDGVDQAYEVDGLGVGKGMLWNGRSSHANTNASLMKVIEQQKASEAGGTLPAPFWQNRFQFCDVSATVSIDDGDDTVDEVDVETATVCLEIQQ
The experiment is described as follows: Leishmania donovani Ubiquitin Activating Enzyme (LdE1). Particulars: 30 µM. The class given is functional.

Experiment [3] concerns the target AMP-activated protein kinase, AMPK (Homo sapiens) (UniProt P54646+O43741+P54619+Q9UGJ0+Q9Y478+Q13131+Q9UGI9). The experiment in a line: AMP-dependent Kinase enzyme assay. An in vitro enzyme assay that detects ADP turnover that is directly proportional to AMPK activity. This uses naive AMPK that is activated during the assay with MK-8722. The class given is functional. Particulars: 30 µM.

Experiment [4] deals with Sialic acid-binding Ig-like lectin 9 (Homo sapiens) (UniProt Q9Y336). The experiment in a line: Hs-Siglec9 ALPHAscreen SOP 20170721. Particulars: 10 µM.
Chain of Sialic acid-binding Ig-like lectin 9 (Homo sapiens) (Q9Y336 whole entry): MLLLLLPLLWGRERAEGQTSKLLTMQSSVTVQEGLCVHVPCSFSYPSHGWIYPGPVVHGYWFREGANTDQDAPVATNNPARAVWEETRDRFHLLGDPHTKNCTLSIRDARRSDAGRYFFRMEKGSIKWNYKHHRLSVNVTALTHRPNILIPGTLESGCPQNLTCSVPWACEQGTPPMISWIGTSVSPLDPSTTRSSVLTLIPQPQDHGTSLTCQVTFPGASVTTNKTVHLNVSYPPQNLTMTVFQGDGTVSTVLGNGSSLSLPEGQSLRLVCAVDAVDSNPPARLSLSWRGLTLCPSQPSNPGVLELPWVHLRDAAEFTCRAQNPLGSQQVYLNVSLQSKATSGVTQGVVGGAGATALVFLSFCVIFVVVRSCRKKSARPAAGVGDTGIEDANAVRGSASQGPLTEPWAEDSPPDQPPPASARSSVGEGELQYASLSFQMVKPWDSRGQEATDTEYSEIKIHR
Experiment [5] has as its system Trypanosoma cruzi. The experiment in a line: Trypanosoma cruzi phosphomannomutase and mannose-1-phosphate guanylyltransferase assay. Type of experiment: functional. The following applies: 10 µM.
For experiment [6], the target named is T2, Arginase-2, mitochondrial (Homo sapiens) (UniProt P78540).
T2 sequence (whole entry): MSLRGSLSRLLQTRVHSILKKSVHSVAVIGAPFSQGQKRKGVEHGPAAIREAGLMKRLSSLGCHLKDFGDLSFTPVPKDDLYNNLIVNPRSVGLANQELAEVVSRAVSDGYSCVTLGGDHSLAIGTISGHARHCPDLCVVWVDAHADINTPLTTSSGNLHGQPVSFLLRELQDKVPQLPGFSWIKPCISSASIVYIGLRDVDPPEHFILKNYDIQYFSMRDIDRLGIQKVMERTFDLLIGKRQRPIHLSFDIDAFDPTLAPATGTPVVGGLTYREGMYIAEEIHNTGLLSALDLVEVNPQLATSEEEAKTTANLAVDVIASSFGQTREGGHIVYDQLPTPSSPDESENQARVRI
The experiment in a line: in vitro enzyme assay to detect the production of urea directly proportional to the activity of Arginase II. Note: in the data most compounds retested in dose-response had high values. Particulars: 33.3 µM. Type of experiment: functional.

Experiment [7] concerns the target T3, Proteasome subunit beta (Trypanosoma cruzi) (UniProt O96673).
T3 sequence (whole entry): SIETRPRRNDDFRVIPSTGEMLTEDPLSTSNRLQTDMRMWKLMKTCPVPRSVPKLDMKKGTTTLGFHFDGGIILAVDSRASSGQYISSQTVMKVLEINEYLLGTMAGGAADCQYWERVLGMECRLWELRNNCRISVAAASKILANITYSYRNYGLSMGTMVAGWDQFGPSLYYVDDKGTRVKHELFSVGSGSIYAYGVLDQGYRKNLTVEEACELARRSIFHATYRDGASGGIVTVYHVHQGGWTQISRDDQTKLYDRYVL
The experiment in a line: Trypanosoma cruzi proteasome chymotrypsin-like activity (TcProtChymo) assay. Note: in the data most compounds retested in dose-response had high values. The class given is functional. The following applies: 9.37 µM.

The species named for experiment [8] is Homo sapiens. The experiment in a line: To identify inhibition of the IFN signalling (Jak-Stat) pathway via expression of an eGFP reporter gene under the control of an IFN-stimulated response element (ISRE) containing MxA promoter. Type of experiment: functional. Particulars: 30 µM.
Experiment [9] has as its target T4, Tyrosyl-tRNA synthetase, putative (Trypanosoma cruzi (strain CL Brener)) (UniProt Q4DSP6).
T4 sequence (whole entry): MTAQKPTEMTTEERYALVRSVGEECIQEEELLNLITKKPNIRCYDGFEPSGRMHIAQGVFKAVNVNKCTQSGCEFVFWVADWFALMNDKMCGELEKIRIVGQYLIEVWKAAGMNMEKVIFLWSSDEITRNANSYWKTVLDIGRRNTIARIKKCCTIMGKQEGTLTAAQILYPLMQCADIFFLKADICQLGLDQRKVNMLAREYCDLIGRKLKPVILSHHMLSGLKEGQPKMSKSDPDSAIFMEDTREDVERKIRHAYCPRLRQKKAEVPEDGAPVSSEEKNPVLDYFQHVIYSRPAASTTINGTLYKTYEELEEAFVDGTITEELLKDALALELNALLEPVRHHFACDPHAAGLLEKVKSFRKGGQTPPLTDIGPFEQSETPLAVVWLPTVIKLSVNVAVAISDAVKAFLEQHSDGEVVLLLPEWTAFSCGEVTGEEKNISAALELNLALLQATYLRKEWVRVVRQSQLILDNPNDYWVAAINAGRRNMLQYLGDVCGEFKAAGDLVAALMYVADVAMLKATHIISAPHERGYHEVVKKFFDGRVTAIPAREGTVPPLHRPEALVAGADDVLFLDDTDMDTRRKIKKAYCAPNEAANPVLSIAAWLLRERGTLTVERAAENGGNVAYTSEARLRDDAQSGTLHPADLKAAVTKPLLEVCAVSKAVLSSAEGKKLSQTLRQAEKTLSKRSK
The experiment is described as follows: Trypanosoma cruzi tyrosyl tRNA synthetase (TcYRS) _High Tyrosine SOP. Note: in the data most compounds retested in dose-response had high values. Particulars: 30 µM. Type of experiment: functional.

The target in experiment [10] is T4, Tyrosyl-tRNA synthetase, putative (Trypanosoma cruzi (strain CL Brener)). The experiment is described as follows: Trypanosoma cruzi tyrosyl tRNA synthetase (TcYRS) SOP. The class given is functional. The following applies: 30 µM.
The target of experiment [11] is Chromo domain-containing protein 1 (Saccharomyces cerevisiae (strain ATCC 204508 / S288c) (Baker's yeast)) (UniProt P32657). The experiment in a line: ScCHD-1 Enzyme Inhibition Assay. Note: in the data most compounds retested in dose-response had high values. Particulars: 30 µM. Type of experiment: functional.
Chain of Chromo domain-containing protein 1 (Saccharomyces cerevisiae (strain ATCC 204508 / S288c) (Baker's yeast)) (P32657 whole entry, the tested form may be a part): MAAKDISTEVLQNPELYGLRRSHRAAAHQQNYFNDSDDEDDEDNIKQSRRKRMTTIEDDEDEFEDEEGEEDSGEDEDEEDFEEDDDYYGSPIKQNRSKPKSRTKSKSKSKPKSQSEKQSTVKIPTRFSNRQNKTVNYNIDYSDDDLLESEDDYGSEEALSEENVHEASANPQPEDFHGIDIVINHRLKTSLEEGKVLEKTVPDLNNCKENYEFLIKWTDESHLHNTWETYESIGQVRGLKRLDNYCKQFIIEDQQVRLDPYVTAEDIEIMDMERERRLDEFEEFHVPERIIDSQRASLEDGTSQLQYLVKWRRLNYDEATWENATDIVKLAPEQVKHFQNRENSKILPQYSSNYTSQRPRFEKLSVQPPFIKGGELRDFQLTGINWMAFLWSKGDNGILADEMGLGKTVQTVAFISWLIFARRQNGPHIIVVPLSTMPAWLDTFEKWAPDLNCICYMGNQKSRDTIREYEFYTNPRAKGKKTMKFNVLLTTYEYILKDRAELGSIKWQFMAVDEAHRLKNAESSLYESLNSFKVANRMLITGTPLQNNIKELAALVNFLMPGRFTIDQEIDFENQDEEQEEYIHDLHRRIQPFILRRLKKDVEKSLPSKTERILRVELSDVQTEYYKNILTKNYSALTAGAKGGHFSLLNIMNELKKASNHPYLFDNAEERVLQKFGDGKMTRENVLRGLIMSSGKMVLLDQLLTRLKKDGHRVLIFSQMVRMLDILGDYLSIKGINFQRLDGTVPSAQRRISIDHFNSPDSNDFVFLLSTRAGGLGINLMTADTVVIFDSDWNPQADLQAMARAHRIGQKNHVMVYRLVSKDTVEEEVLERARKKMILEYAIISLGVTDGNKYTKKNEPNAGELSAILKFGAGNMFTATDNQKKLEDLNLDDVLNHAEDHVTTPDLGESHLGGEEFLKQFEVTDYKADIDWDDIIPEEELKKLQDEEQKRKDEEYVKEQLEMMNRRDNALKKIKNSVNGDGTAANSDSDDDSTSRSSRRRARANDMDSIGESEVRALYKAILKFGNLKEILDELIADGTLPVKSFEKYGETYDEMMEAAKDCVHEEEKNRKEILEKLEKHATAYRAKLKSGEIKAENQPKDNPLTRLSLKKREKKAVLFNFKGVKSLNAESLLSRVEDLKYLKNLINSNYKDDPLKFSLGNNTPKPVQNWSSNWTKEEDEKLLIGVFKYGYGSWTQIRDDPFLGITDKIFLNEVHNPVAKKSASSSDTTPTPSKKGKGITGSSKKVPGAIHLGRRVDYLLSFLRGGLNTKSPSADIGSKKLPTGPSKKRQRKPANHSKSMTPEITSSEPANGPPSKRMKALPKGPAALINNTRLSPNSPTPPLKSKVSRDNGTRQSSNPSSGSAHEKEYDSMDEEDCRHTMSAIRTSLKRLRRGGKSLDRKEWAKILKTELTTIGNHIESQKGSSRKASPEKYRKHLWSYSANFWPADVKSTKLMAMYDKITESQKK

Chain of Protein translocase subunit SecA (Escherichia coli (strain K12)) (P10408 whole entry): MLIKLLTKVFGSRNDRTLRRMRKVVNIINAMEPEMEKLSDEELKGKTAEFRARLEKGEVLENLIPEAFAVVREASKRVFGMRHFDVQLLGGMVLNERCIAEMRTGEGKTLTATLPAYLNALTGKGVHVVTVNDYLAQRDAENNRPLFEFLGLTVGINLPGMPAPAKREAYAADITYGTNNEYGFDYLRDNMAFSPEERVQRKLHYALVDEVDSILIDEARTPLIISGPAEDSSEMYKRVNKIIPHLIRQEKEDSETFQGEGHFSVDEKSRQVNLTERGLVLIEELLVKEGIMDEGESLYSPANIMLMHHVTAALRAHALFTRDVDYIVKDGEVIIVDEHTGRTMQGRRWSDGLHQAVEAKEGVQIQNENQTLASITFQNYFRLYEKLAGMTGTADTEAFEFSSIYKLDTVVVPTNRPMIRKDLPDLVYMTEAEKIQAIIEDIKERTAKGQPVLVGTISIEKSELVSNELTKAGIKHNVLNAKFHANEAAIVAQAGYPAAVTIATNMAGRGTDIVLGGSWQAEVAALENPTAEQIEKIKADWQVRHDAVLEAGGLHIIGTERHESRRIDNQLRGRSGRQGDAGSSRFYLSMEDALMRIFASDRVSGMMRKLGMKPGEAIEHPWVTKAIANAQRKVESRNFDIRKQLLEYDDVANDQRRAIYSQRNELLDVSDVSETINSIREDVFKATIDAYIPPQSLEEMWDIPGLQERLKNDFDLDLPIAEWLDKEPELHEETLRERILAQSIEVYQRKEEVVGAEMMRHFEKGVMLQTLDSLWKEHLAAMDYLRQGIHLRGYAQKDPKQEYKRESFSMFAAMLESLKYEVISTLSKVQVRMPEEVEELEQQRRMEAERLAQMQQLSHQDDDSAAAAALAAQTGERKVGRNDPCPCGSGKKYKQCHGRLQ

Regarding `O=c1ccc(-c2ccccc2F)nn1CCN1CCCS1(=O)=O`, the Percent Effect in experiment [1] is -6.51%; in [2], 13.5%; in experiment [3] it was -4.96%; in [4] it was 22.3%; in experiment [5], 6.16%; in [6], 3.72%. Moreover, the Percent Effect was 1.29% in [7]; -2.29% in experiment [8]; 1.07% in [9]; 8.64% in experiment [10]; -10.9% in [11].

Regarding `CC(CNC(=O)c1ccc(F)cc1Cl)N1CCCC1` (stereo not given), the Percent Effect in [1] was -1.76%; in [2] it was 9.72%; in experiment [3], 4.21%; in experiment [4], -4.19%; in experiment [5], -2.82%; in experiment [6], 6.18%. Also, the Percent Effect was 20.4% in experiment [7]; -9.11% in experiment [8]; 3.16% in experiment [9]; 5.13% in experiment [10]; -0.608% in experiment [11].

Regarding `COCC(=O)NCc1cc(=O)n2c(n1)CN(Cc1ccsc1)CCC2`, the Percent Effect in experiment [1] is -5.93%; in experiment [2] it was 8.11%; in [3] it was 3.64%; in [4], -0.625%; in experiment [5], -2.83%; in experiment [6], 6.05%. For the same molecule, the Percent Effect is 17.9% in [7]; -15.7% in experiment [8]; 2.16% in experiment [9]; 5.13% in experiment [10]; 2.68% in experiment [11].

Take `CCNC(=O)Nc1ccc2c(ccn2CC(=O)N(CC)CC)c1`: the Percent Effect in [1] is -2.78%; in [2], 18.4%; in experiment [3], -2.69%; in [4] it was 1.44%; in [5], -0.188%; in experiment [6] it was -4.6%. The Percent Effect in [7] is 12.5%; in experiment [8], 19.9%; in experiment [9], 9.31%; in experiment [10] it was 17.1%; in experiment [11] it was -6.24%.

On to `Cc1nc(C)n(C2CCCN(C(=O)Cc3n[nH]c4ccccc34)C2)n1` (stereo not given), for which the Percent Effect in experiment [1] is -5.17%; in [2] it was -2.6%; in [3], 5.72%; in experiment [4] it was 7.39%; in experiment [5] it was 1.69%; in experiment [6] it was -7.47%. Besides, the Percent Effect is 4.56% in experiment [7]; 5.91% in [8]; 5.83% in experiment [9]; 14.6% in [10]; -7.79% in experiment [11].

Regarding `CN(C)c1ccc(CCNC(=O)C2CCC(=O)N(C3CCCC3)C2)cc1` (stereo not given), the Percent Effect was -4.96% in experiment [1]; 8% in experiment [2]; 1.17% in experiment [3]; 1.11% in experiment [4]; -2.04% in experiment [5]; 1.56% in [6]. Besides, the Percent Effect is 13.1% in [7]; 1.03% in experiment [8]; 2.73% in experiment [9]; 11.1% in experiment [10]; -5.65% in [11].

`O=C(Nc1nc2c(s1)CN(S(=O)(=O)C1CC1)CC2)c1c(F)cccc1F`: the Percent Effect in experiment [1] is -3.34%; in [2], 0%; in experiment [3] it was 17.1%; in [4] it was -7.6%; in [5] it was -4.11%; in experiment [6], 2.27%. The Percent Effect was 9.41% in experiment [7]; 30.1% in experiment [8]; 3.23% in experiment [9]; 7.5% in experiment [10]; -4.6% in experiment [11].

For the molecule `O=S(=O)(c1ccccc1)N1CCCN(CCCn2ccnc2)CC1`, the Percent Effect in [1] was -1.12%; in experiment [2], 0%; in [3] it was -5.54%; in [4], 24.8%; in [5] it was 5.38%; in experiment [6], -0.248%. Moreover, the Percent Effect is 3.35% in [7]; -7.92% in experiment [8]; 2.15% in [9]; 3.7% in experiment [10]; -12.2% in experiment [11].

Consider `Cn1nc2c(cc1=O)CN(Cc1coc(-c3cccs3)n1)CC2`, for which the Percent Effect in experiment [1] was 0.447%; in experiment [2] it was 16.2%; in experiment [3], -166%; in experiment [4] it was 5.69%; in experiment [5], 4.81%; in experiment [6], 0.802%. Moreover, the Percent Effect in [7] is -1.26%; in experiment [8], -8.71%; in experiment [9], -2.46%; in experiment [10], 3.7%; in experiment [11], -4.95%.

On to `Cc1cc2n(n1)CC(CNCc1ccnc(-n3ccnc3C)c1)CN2` (stereo not given), for which the Percent Effect in experiment [1] is -2.38%; in [2] it was 26.3%; in [3], -14.2%; in experiment [4], -7.03%; in experiment [5], 7.52%; in experiment [6], -4.98%. For the same molecule, the Percent Effect in [7] is 22.9%; in [8], 4.37%; in [9], 3.43%; in experiment [10], 17.1%; in [11], -13.8%.
